For test [1], the target named is T1, Protein kinase C zeta type (Homo sapiens) (UniProt Q05513).
T1 sequence (whole entry): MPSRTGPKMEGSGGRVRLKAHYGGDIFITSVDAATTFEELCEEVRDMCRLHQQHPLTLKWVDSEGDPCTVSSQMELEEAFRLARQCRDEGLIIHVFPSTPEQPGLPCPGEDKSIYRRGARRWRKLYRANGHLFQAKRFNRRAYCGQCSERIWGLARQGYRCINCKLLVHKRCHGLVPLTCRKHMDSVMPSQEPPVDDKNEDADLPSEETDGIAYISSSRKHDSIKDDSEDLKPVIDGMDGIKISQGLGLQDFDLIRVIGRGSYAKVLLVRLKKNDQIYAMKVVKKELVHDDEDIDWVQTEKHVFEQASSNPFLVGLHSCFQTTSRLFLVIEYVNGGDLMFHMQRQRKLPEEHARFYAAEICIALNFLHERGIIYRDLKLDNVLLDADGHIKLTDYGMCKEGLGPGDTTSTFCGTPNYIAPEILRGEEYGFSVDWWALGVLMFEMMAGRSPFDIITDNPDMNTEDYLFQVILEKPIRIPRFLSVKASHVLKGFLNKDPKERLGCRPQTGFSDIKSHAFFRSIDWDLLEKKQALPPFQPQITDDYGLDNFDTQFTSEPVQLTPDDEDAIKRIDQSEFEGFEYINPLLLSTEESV
Conditions: at 1 µM; call rule not given here.

The target in test [2] is T2, Mitogen-activated protein kinase kinase kinase 5 (Homo sapiens) (UniProt Q99683).
T2 sequence (whole entry): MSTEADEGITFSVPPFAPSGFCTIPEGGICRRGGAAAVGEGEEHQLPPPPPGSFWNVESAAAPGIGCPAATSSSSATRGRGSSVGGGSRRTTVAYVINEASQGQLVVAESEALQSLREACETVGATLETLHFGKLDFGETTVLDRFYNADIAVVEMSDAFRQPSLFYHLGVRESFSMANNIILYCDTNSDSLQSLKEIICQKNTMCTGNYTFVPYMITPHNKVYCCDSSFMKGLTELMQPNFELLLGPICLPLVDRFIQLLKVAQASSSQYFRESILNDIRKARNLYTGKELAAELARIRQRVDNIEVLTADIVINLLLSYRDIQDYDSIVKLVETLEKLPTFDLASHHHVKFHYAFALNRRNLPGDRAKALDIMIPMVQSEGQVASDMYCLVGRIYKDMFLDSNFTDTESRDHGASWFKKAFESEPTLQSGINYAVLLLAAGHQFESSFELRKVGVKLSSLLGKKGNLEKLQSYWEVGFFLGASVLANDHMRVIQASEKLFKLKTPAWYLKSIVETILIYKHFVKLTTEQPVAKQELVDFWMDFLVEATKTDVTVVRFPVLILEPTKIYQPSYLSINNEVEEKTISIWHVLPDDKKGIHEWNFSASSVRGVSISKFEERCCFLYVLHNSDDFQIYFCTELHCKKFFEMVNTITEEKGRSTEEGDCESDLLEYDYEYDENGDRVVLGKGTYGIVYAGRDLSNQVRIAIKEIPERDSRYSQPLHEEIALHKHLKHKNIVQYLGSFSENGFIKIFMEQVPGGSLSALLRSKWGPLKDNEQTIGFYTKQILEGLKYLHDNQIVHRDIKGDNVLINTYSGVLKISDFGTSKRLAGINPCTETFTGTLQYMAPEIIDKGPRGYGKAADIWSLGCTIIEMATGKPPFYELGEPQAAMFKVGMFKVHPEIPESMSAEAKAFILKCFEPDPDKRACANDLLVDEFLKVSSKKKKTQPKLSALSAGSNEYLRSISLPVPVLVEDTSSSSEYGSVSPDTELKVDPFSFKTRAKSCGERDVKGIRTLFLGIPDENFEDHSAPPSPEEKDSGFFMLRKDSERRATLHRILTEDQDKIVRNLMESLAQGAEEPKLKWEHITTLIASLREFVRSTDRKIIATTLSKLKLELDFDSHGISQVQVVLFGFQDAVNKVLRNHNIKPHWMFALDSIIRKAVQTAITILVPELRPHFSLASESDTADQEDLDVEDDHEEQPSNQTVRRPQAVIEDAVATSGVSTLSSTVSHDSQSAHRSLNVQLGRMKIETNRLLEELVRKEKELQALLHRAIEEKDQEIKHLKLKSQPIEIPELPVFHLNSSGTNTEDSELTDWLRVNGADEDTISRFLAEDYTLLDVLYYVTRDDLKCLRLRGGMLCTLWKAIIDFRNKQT
Conditions: at 10 µM.

In test [3] the target is Tyrosine-protein kinase ABL1 (Homo sapiens) (UniProt P00519). To be noted: at 1 µM.
Test [4] shares this target. To be noted: at 10 µM.
Test [5] addresses Tyrosine-protein kinase ABL2 (Homo sapiens) (UniProt P42684). To be noted: at 1 µM.
Test [6] has the same target. To be noted: at 10 µM.
Test [7] deals with T3, Aurora kinase A (Homo sapiens) (UniProt O14965).
T3 sequence (whole entry): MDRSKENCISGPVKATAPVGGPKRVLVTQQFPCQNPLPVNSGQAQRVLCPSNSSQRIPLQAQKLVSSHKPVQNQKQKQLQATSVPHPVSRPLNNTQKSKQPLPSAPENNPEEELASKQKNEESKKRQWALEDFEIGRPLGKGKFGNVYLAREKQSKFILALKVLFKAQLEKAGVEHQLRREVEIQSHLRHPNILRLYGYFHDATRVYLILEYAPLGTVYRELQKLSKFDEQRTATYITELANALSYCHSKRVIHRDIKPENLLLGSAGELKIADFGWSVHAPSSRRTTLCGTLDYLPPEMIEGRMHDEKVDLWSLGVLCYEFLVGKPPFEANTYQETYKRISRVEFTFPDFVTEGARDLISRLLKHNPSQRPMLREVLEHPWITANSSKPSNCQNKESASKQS
To be noted: at 1 µM.

Test [8] addresses T3, Aurora kinase A (Homo sapiens). Conditions: at 10 µM.
The target in test [9] is Aurora kinase B (Homo sapiens) (UniProt Q96GD4). To be noted: at 1 µM.
Aurora kinase B (Homo sapiens), sequence (Q96GD4 whole entry): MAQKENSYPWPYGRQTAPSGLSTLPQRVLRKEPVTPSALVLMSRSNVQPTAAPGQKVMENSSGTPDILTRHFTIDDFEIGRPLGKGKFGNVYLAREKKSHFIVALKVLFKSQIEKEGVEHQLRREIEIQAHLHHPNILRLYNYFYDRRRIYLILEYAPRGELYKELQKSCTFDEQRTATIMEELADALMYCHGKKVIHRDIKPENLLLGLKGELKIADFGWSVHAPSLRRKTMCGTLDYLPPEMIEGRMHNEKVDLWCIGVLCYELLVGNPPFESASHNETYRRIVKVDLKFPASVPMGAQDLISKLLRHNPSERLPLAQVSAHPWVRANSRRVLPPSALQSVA
For test [10] the target is unchanged. Conditions: at 10 µM.
Test [11] addresses T4, Aurora kinase C (Homo sapiens) (UniProt Q9UQB9).
T4 sequence (whole entry): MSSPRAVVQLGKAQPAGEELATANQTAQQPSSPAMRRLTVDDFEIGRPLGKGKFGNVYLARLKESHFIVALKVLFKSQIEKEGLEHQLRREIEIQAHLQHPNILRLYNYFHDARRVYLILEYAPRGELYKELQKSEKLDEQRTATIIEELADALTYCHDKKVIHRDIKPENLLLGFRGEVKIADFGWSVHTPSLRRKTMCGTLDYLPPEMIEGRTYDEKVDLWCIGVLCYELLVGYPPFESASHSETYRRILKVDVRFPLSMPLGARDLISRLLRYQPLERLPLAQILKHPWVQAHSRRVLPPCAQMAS
To be noted: at 1 µM.

The target of test [12] is T4, Aurora kinase C (Homo sapiens). Conditions: at 10 µM.
In test [13] the target is Tyrosine-protein kinase receptor UFO (Homo sapiens) (UniProt P30530). To be noted: at 1 µM.
Tyrosine-protein kinase receptor UFO (Homo sapiens), sequence (P30530 whole entry): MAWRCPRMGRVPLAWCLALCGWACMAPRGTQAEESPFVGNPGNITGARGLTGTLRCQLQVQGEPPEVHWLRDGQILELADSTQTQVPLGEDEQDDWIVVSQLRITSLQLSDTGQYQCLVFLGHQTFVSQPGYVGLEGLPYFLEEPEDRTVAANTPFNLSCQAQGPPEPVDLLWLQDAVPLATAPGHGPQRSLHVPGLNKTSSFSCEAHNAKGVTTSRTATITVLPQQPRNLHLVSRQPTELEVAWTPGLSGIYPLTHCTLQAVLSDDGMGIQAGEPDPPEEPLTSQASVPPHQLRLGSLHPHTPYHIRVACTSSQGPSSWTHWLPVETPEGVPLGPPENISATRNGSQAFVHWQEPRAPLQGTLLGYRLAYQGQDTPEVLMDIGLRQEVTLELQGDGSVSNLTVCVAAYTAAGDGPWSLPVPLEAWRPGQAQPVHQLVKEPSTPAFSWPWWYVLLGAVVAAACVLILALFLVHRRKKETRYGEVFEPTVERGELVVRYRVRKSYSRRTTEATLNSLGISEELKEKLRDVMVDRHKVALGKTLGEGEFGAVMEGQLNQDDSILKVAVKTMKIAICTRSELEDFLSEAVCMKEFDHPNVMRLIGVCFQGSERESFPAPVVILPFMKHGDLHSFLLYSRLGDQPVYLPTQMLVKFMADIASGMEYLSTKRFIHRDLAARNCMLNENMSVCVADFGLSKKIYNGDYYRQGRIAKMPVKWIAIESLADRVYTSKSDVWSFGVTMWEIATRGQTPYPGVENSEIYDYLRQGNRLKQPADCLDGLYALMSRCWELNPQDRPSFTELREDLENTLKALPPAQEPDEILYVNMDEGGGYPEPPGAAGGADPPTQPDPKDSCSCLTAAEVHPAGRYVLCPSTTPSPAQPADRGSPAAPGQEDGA
Test [14] has the same target. Conditions: at 10 µM.
Test [15] addresses Tyrosine-protein kinase BTK (Homo sapiens) (UniProt Q06187). Conditions: at 1 µM.
For test [16] the target is unchanged. Conditions: at 10 µM.
The target of test [17] is Tyrosine-protein kinase Blk (Homo sapiens) (UniProt P51451). To be noted: at 1 µM.
Tyrosine-protein kinase Blk (Homo sapiens), sequence (P51451 2-505 limits assumed): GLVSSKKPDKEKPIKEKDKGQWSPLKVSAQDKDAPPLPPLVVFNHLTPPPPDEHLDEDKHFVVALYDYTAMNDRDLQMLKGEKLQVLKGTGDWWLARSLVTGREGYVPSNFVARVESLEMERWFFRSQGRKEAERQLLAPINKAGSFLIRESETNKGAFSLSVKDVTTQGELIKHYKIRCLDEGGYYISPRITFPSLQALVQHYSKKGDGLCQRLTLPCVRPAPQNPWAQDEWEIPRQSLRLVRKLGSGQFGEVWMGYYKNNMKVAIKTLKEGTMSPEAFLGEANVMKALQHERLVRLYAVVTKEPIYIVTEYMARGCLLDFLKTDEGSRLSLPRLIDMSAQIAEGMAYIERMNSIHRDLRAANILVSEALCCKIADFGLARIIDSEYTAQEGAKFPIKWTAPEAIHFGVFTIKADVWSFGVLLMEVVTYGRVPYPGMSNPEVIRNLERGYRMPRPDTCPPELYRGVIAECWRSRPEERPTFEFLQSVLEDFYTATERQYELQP
Test [18] shares this target. Conditions: at 10 µM.
The target in test [19] is Protein-tyrosine kinase 6 (Homo sapiens) (UniProt Q13882). Conditions: at 1 µM.
Protein-tyrosine kinase 6 (Homo sapiens), sequence (Q13882 whole entry, looked up): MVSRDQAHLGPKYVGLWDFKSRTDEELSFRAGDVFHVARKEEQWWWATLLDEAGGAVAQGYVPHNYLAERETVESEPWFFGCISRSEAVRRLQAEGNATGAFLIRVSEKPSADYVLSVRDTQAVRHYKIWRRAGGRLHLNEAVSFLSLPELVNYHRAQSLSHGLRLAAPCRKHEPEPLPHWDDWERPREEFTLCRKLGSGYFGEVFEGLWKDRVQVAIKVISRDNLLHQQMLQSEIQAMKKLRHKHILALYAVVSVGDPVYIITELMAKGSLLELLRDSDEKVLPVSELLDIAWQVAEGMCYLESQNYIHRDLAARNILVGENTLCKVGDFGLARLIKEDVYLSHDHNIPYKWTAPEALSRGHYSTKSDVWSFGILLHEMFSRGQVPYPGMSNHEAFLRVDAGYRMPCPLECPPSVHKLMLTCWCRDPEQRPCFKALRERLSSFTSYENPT
For test [20] the target is unchanged. Conditions: at 10 µM.

Tyrosine-protein kinase BTK (Homo sapiens), sequence (Q06187 whole entry): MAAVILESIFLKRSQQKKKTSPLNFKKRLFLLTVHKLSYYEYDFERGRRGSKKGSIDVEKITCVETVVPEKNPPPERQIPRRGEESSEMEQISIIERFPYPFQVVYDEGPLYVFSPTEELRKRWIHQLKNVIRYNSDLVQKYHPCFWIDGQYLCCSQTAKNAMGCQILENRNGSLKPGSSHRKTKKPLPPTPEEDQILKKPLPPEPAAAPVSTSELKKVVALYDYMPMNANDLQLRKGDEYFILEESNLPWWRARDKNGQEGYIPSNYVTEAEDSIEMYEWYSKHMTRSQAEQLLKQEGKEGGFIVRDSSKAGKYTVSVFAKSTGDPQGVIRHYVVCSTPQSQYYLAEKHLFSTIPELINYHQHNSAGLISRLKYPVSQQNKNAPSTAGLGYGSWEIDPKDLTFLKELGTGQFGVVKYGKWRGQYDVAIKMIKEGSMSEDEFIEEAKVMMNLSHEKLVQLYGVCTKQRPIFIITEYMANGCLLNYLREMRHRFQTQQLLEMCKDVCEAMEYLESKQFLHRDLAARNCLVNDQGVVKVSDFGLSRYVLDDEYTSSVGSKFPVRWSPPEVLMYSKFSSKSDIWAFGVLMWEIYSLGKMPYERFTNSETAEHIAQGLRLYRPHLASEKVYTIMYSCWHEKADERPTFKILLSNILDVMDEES
Tyrosine-protein kinase ABL2 (Homo sapiens), sequence (P42684 whole entry): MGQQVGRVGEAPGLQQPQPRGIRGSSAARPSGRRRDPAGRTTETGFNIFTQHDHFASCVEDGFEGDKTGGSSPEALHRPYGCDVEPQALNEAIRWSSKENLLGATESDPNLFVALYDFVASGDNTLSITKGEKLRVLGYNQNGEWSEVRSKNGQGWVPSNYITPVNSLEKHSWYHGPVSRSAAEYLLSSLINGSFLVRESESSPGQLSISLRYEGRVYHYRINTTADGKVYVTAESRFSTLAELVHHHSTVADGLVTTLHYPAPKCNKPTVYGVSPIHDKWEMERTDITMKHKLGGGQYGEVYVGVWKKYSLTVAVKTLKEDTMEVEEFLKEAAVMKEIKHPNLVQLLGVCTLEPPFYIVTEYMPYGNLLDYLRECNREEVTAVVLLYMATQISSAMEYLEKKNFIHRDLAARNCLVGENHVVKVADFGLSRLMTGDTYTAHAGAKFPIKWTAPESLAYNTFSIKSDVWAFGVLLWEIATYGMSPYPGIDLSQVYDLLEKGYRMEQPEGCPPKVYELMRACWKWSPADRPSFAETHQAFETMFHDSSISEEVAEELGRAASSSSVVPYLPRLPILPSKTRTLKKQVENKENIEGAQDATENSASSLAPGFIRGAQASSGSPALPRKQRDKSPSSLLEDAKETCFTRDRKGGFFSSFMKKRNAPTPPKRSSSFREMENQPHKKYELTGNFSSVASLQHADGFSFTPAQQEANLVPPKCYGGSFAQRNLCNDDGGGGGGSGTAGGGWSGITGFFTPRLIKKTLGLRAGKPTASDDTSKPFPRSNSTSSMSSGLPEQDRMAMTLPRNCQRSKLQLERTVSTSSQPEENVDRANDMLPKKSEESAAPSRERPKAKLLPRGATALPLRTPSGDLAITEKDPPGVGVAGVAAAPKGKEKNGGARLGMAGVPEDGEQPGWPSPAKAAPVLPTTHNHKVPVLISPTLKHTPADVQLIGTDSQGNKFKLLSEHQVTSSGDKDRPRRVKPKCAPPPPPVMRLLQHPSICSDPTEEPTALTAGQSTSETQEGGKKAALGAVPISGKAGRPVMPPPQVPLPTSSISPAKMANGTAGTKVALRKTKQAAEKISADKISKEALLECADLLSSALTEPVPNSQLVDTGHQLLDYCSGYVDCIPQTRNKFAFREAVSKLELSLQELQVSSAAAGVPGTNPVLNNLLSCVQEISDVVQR

Regarding `N#Cc1cnc2cnc(NCc3cccnc3)cc2c1Nc1ccc(F)c(Cl)c1`, the residual activity in [1] is 103% (inactive); in test [2] it was 65%; in [3], 98%; in [4] it was 84%; in test [5], 82%; in test [6], 55%. Also, the residual activity in [7] turned out to be 31%; in test [8], 24%; in test [9] it was 3%; in test [10] it was 1%; in test [11] it was 71%; in test [12], 54%. Besides, the residual activity in test [13] is 19%; in [14] it was 22%; in test [15] it was 70%; in test [16], 58%; in test [17], 4%; in test [18] it was 3%.
With `CC(=O)O/N=C1\C(=C2\C(=O)Nc3cc(Br)ccc32)Nc2ccccc21`, the residual activity in test [1] was 108% (inactive); in test [2], 94%; in test [3] it was 60%; in test [4], 7%; in [5], 31%; in [6], 4%. The residual activity came out at 41% in [7]; 17% in test [8]; 19% in [9]; 6% in test [10]; 89% in [11]; 82% in test [12]. The residual activity in [13] stood at 77%; in test [14], 44%; in [19], 99%; in test [20], 77%; in test [15], 25%; in test [16] it was 4%. Besides, the values for the residual activity in [17] and in test [18] were 19% and 3%, respectively.
As to `COc1cc2ncnc(Nc3ccc(Oc4ccccc4)cc3)c2cc1OC`, the residual activity is 108% (inactive) in [1]; 73% in test [2]; 61% in test [3]; 75% in test [4]; 82% in test [5]; 93% in test [6]. The residual activity worked out at 52% in [7]; 30% in [8]; 28% in test [9]; 9% in test [10]; 59% in [11]; 59% in test [12]. The residual activity in test [13] was determined as 54%; in test [14], 25%; in test [19] it was 7%; in [20] it was 4%; in test [15] it was 15%; in test [16], 2%. In addition, the residual activity in test [17] and in test [18] was 0% in each case.
Consider `c1ccc(-c2n[nH]c3c2oc2ccccc23)cc1`, for which the residual activity in test [1] was 99% (inactive); in [2] it was 90%; in test [3] it was 96%; in [4] it was 77%; in test [5], 115%; in [6] it was 93%. The residual activity in [7] is 53%; in [8] it was 31%; in test [9], 39%; in test [10], 4%; in test [13], 81%; in test [14], 73%. The residual activity in test [17] came out at 98%; in [18], 49%.
Regarding `Oc1ccc(-c2nc(-c3ccc(F)cc3)c(-c3ccncc3)[nH]2)cc1`, the residual activity in test [1] was 113% (inactive); in test [2] it was 80%; in test [3], 98%; in test [4], 95%; in test [5], 78%; in test [6], 41%. For the same molecule, the residual activity worked out at 105% in test [7]; 89% in test [8]; 69% in test [9]; 58% in [10]; 113% in test [11]; 95% in [12]. Besides, the residual activity worked out at 121% in test [13]; 83% in test [14]; 49% in [19]; 5% in test [20]; 108% in test [15]; 77% in [16]. Further, the residual activity is 109% in test [17] and 44% in test [18].
On to `Nc1cccc(-c2cc3c(Oc4cccc(O)c4)ncnc3[nH]2)c1`, for which the residual activity in [2] was 95%; in [3], -6%; in test [4] it was -5%; in [5] it was -3%; in test [6] it was -2%; in test [7], 28%. For the same molecule, the residual activity was 1% in test [8]; 9% in test [9]; 0% in test [10]; 72% in test [11]; 20% in test [12]; 101% in [13]. Moreover, the residual activity is 39% in test [14]; 0% in [19]; 0% in [20]; 21% in test [15]; -1% in test [16]; 7% in [17]. Further, the residual activity in [18] is 1%.
With `O=Nc1c(-c2c(O)[nH]c3ccccc23)[nH]c2ccccc12`, the residual activity was 101% (inactive) in test [1]; 7% in [2]; 49% in [3]; 16% in [4]; 30% in test [5]; 28% in [6]. For the same molecule, the residual activity is 7% in test [7]; 0% in test [8]; 1% in test [9]; -2% in [10]; 61% in test [11]; 49% in test [12]. The residual activity in test [13] amounted to 17%; in test [14], 8%; in test [19], 91%; in [20] it was 23%; in test [15] it was 31%; in test [16], 4%. The results for the residual activity in test [17] and in [18] were 11% and 0%, respectively.
